This note sets out measurements from PubChem BioAssay (NCI).

About 83,000 compounds went through this panel and 20% of them were active in at least one assay; those are over-represented in the sample as a whole.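 Cells were grown in 96-well plates and exposed to the test compound at a single concentration for 48 hours; results are reported as percent growth, with values below 10 considered active.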 A number with no mark means an inactive call. The source made the active and inactive calls.

The experiment relates to NCI-H460 lung. The experiment in a line: NCI-60 one-dose screen, 48 h (100 = growth as untreated, 0 = no growth, -100 = all killed). As to conditions: 10 µM unless noted. The method, then: Growth inhibition of the NCI-H460 human Non-Small Cell Lung tumor cell line is measured as a screen for anti-cancer activity. Cells are grown in 96 well plates and exposed to the test compound for 48 hours. Compounds are tested at a single concentration, which is 10^-5 M for most compounds. The reported endpoint is percent growth (GI% or GIPRCNT), where numbers from 0 - 100% represent growth inhibition, and numbers from -100% - 0 represent cell death. For example, a value of 40 represents 60% growth inhibition. A value of 0 means no net growth occurred over the course of the experiment. A value of -40 indicates 40% of cells at the beginning of the experiment died by the end of the experiment. A value of -100 means all cells are dead at the end of the experiment.
NCI-60 Human Tumor Cell Lines Screen was performed using the standard one-dose NCI protocol, which is described in more detail at https://dtp.cancer.gov/discovery_development/nci-60/default.htm.
Compounds with GIPRCNT values below 10 were considered active. Activity score was based on GIPRCNT using the following formula: […]
Score is 0 for GIPRCNT values of 100 or above, 50 for GIPRCNT values of 0, and 100 for GIPRCNT values of -100.
On to `Cc1nc(Nc2ccc(NC(=S)Nc3ccccc3)cc2)nc2nc(Nc3cccc(Cl)c3)[nH]c(=O)c12`, for which the growth is 114%.
Consider `CCCCOC(=O)c1ccc(NC(=O)C(C)N2CCOCC2)cc1` (stereo not given), for which the growth was 105%.
On to `c1ccc2c(c1)nc(-n1ccnc1)c1nc3ccccc3n12`, for which the growth is 40.7%.
For the compound `CN(C)S(=O)(=O)n1cnc([C@@H]2[C@@H]3C(=O)OC[C@@H]3C[C@]23N=CN(Cc2ccccc2)C3=O)c1`, the growth was 113%.
In the case of `COc1ccc(-c2c(N)n[nH]c2-c2ccccc2O)cc1OC` it was 107%.
With `CCCCNCC(=O)Nc1ccc(C(=O)OCC)cc1`, the growth was 106%.
Regarding `CCOC(=O)c1ccc(-c2ccc3cc(OC)ccc3c2)nc1C`, the growth was 103%.
As to `CCCCCOC(=O)c1cccc(NC(=O)CN(CC)CC)c1`, the growth is 111%.
As to `Cn1c(NCCc2ccc(O)c(O)c2)nc2c1c(=O)n(Cc1ccc(Cl)cc1)c(=O)n2C`, the growth is 96.9%.
On to `O=C(NCOC(O)C(Cl)(Cl)Cl)NCOC(O)C(Cl)(Cl)Cl` (stereo not given), for which the growth was 112%.
Consider `N=C(N)c1ccc(-c2ccc(-c3ccc(Cl)c(Cl)c3)o2)nc1`, for which the growth was -78.1% (active).
With `COc1cc(-c2cccc([N+](=O)[O-])c2)c(-c2nc(-c3ccccc3)c(-c3ccccc3)n2C2CC2)cc1OC`, the growth was 55.5%.
With `O=C(O)CC1Sc2ccccc2NC1=O` (stereo not given), the growth is 195%.
In the case of `C=C(C)[C@@H]1CC[C@]2(CO)CC[C@]3(C)[C@H](CC[C@@H]4[C@@]5(C)C=C(C#N)C(=O)C(C)(C)[C@@H]5CC[C@]43C)[C@@H]12`, the growth is -7.1% (active).
With `Cc1cc(N2CCCCC2)nc(N(CCNc2ccnc3cc(Cl)ccc23)Cc2ccccn2)n1`, the growth was 41.5%.
As to `O[C@H]1CO[C@H]2[C@@H]1OC[C@@H]2Oc1ccc(Nc2ccnc(Nc3ccc(O[C@H]4CO[C@H]5[C@@H]4OC[C@@H]5O)c(Cl)c3)n2)cc1Cl`, the growth is 1.27% (active).
To `Nc1c(C(=O)c2ccc(Cl)s2)sc2nc3c(cc12)CCCC3` belongs 98.6%.
`O=C(CCc1nc(-c2cccc(Cl)c2)no1)Nc1ccccn1`: the growth is 103%.
As for `NC(=Nc1ccc(N)cc1)C(N)=Nc1ccc(N)cc1`, the growth is 106%.
In the case of `C[C@@H]1CC[C@@H]2[C@@H]1[C@H](OC(=O)c1ccc3ccccc3c1)[C@]1(C3CCCCC3)C[C@@H](OC(=O)CO)[C@@]2(C)O1` it was 49.9%; in that of `Cc1cnc(Nc2ccc(N3CCN(C)CC3)cc2)nc1Nc1ccc(Cl)c(NS(=O)(=O)C(C)(C)C)c1`, 20.5%; in that of `CN(C)CCn1cc(-c2ccc3c(Nc4ccc(CC(=O)Nc5cccc(F)c5)cc4)ncnc3c2)cn1`, -74.1% [30 µM] (active).
For `CN(CCCCCCCCNc1ccnc2ccccc12)Cc1ccc(-c2ccc(-c3ccc(C#N)cc3)s2)cc1`, the growth is -76.3% (active).
With `COc1ccc(-c2nc3sccn3c2/C=C/C(=O)c2c[nH]c3ccccc23)cc1`, the growth is 70.2%.
Turning to `C=C(CNCCc1ccc(O)cc1)[C@@H]1CC[C@]2(COC3CCCCO3)CC[C@]3(C)[C@H](CC[C@@H]4[C@@]5(C)CCC(NCCO)C(C)(C)[C@@H]5CC[C@]43C)[C@@H]12` (stereo not given in full), the growth was -79.9% (active).
As to `COc1ccc(O)c(-c2cc(-c3ccccc3)c(C#N)c(=O)[nH]2)c1`, the growth is 92.5%.
As to `CC(=[N-])N1CCC[C@@H](Nc2c3ccccc3nc3ccccc23)C1.[Cl][Pt].[NH-]CCC[NH-]`, the growth was 0.597% (active).
With `O=S(=O)(NCCNc1cc(-c2c(-c3cccc(O)c3)nc3sccn23)ccn1)c1ccc(Cl)cc1`, the growth is 58.3%.
To `N=C(N)c1ccc(-c2ccc(-c3ccc(Cl)cc3Cl)o2)nc1` belongs -63.2% (active); to `NS(=O)(=O)Oc1ccc(-c2sc3cc(O)ccc3c2C(=O)c2ccc(OCCN3CCCCC3)cc2)cc1`, 20.3%; to `O=C(/C=C/C12c3ccccc3C(c3ccccc31)C1C(=O)NC(=O)C12)c1ccccc1` (stereo not given), 1.66% (active).
Consider `OC(COc1cccc2ccccc12)CN1CCN(c2ccccc2)CC1` (stereo not given), for which the growth is 106%.
Take `CC(C)n1nc(C#Cc2cccc3cc(-c4cccc(C(F)(F)F)c4)ncc23)c2c(N)ncnc21`: the growth was 48.9%.
For the compound `O=c1oc2ccc(Cl)cc2cc1-c1cs/c(=N/N=C\c2ccc(Cl)cc2)n1/N=C/c1ccc(Cl)cc1`, the growth was 105%.
For the compound `Cc1c(C(N)=O)sc2nc(C)n(/N=c3\scc(-c4ccccc4)n3Cc3ccccc3)c(=O)c12`, the growth was 7.46% (active).
As to `CC(C)c1ccc(C(=O)OC(=O)c2ccc(C(C)C)cc2)cc1`, the growth was 96.3%.
To `NC(=S)N/N=C/C(=O)O` belongs 99.6%.
With `Nc1c(C(=O)c2ccccc2)nnc2ncnn12`, the growth is 106%.
On to `Nc1ccc(S(=O)(=O)Nc2ccsc2-c2nc(-c3ccccc3)no2)cc1`, for which the growth is 40.1%.
In the case of `O=C1NC(=S)S/C1=C\N1N=C(c2ccc(Cl)cc2)CC1c1ccc(F)cc1` (stereo not given) it was 95.8%.
